The list is not random: actives were taken first. Their share in the collection is about 6.5%.
HT1080-NT tox – kills 2HG-producing HT-1080-NT fibrosarcoma cells; HT-1080-NT fibrosarcoma viability, CellTiter-Glo ATP luminescence, 48 h; Potency, µM (series often up to 46.1 µM), for the others: at the highest dose activity, negative = less viability, usual class: cytotoxic; actives 1.6% (n = 360,000); AID 686970;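 also: NT is the 2HG producing partner of a matched IDH1 knockdown line; potency is read from the fitted curve at half-maximal effect; 0% = DMSO-treated cells and -100% = media-only wells without cells; nearly all actives have a fitted effect of over 55% in size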
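Toxicity toward the 2HG-producing NT line was scored as %Activity, normalised to DMSO and no-cell wells, from CellTiter-Glo luminescence after 48 hours' treatment.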
Giardia kill – Giardia lamblia killing; Giardia lamblia trophozoite viability; activity change, % at 7.66 µM, hits read low; actives 0.15% (n = 340,000); in the data active = activity change below about -80%; inconclusive = between about -30% and that limit;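 also: parasites exposed to compound for two days anaerobically before the ATP read; % is scaled to controls: 0 for no effect and ±100 for the full control effect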
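Each well holds 100 Giardia trophozoites and compound. After two days (48 hrs) at 37 deg C in anaerobic conditions, ATP is quantified by luminescence.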
HepG2 tox – HepG2 cytotoxicity, counter-screen for TGF-b inhibitors; HepG2 CAGA-GFP viability, ATP luminescence, 18 h; Potency, µM (doses to about 46.1 µM), without a hit: at the highest dose activity change, negative = cytotoxicity, actives largely listed as cytotoxic; actives 0.76% (n = 410,000); AID 588856; also: potency is read from the fitted curve at half-maximal effect
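CellTiter-Glo luminescence gave cytotoxicity after 18 hours at 37 degrees C. The cells were HepG2 CAGA-GFP in 1% FBS DMEM, stimulated with 500 pg/mL TGF-beta after compound addition. %Activity was normalised to no-cell wells (complete cell-killing) and DMSO (no toxicity), and curves were fitted and classified.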
TGFb SMAD3 inh – blocks TGF-b signaling | actives 1.2% (n = 410,000) | AID 588855 | Potency, µM (top dose mostly 46.1 µM), for inactives: top-dose activity, negative = inhibition, actives largely listed as inhibitors | HepG2 CAGA-GFP TGF-b/SMAD3 reporter, GFP fluorescence, 18 h; TGF-beta stimulated, 500 pg/mL final; also: potency is read from the fitted curve at half-maximal effect; % is scaled to controls: 0 for no effect and ±100 for the full control effect; nearly all actives have a fitted effect of over 65% in size
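Cell-based qHTS in HEPG2 carrying a CAGA-GFP Smad reporter; compounds added before 500 pg/mL final TGF-beta, 18 h incubation at 37 degrees C, GFP fluorescence quantified per cell by imaging cytometry.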
HT1080 IDH1KD tx – kills HT-1080 cells with IDH1 knockdown; HT-1080 IDH1 knockdown viability, ATP luminescence, 48 h; Potency, µM (highest dose often 46.1 µM), for the others: at the highest dose activity, negative = toxicity, usual class: cytotoxic; actives 2% (n = 360,000);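 also: potency is read from the fitted curve at half-maximal effect; 0% = DMSO wells and -100% = cell-free medium wells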
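In this qHTS, HT-1080 cells depleted of IDH1 are exposed for 48 h at 37 °C to compound titrations. Toxicity is scored from CellTiter-Glo luminescence, with DMSO as full viability and medium alone as none.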
IL1B secr inh – blocks inflammasome-driven IL-1 beta release | THP-1 LPS/ATP IL-1B secretion, AlphaLISA, 16 h; hits give low values | activity change, % at 57.5 µM | actives 4.7% (n = 360,000) | AID 743279; in the data active = activity change below about -50%; inconclusive = mostly about -30% to -49%; also: % is scaled to controls: 0 for no effect and ±100 for the full control effect
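Secreted IL-1B measured by AlphaLISA bead assay after 16 h compound exposure of THP-1 cells; compounds (final up to 57.5 uM) added 1 h before LPS (250 ng/mL) and ATP (1.25 mM) stimulation; lower signal means less secretion.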
The depositor's hits bear a star; ? = inconclusive; . = not tested or not shown; ! = not active in a repeat; [ ] = dose if it differs, or a comment. Unless noted, calls follow the shape of the dose curve; as a rule, active = well fitted curve in the direction sought with a large enough effect; inconclusive = small, poorly fitted or top-dose-only effect, or another doubt; inactive = no such curve, though single readings can be large; an effect the other way counts as inactive or inconclusive.

SMILES	HT1080-NT tox	Giardia kill	HepG2 tox	TGFb SMAD3 inh	HT1080 IDH1KD tx	IL1B secr inh
Cc1cccc2cc(CN(CCCN(C)C)C(=S)NCCc3ccccc3)c(=O)[nH]c12	-20%	0	5%	-29%	-18%	-51*
O=C(NC(=S)Nc1ccc(Cc2ccncc2)cc1)c1ccccc1F	-22%	7	-32%	?	-18%	-74*
Cc1ccc(-c2[nH]ncc2/C=N/n2c(COc3ccccc3C)nc3ccccc3c2=O)cc1	?	0	5.6µM*	13µM*	?	-99*
COc1ccc(-c2ccc(-c3nc4ccc(C)cn4c3NC3CCCCC3)cc2OC)cc1	?	8	-20%	?	?	-55*!
O=C(c1cccs1)N1CCN(C2CCCCC2)CC1	-8%	11	-16%	0%	0%	-25
CCOC(=O)N1CCc2c(sc(NCc3cccs3)c2C(=O)Nc2cc(OC)ccc2OC)C1	.	.	0%	?	.	.
O=C(CSc1nc2nn(-c3ccccc3)c(=O)c-2c2n1CCCCC2)Nc1ccc(F)c(F)c1	11%	21	7%	-3%	2%	-28
CSc1ccc2c(c1)C(N1CCN(C)CC1)Cc1ccc(F)cc1S2 (stereo not drawn)	?	7	-130%	?	?	-56*
Cn1c(SCc2c(F)cccc2Cl)nc2c(c1=O)SCC2	-23%	0	1%	-15%	-6%	-59*
Cn1c(=O)oc2cc(S(=O)(=O)N3CCCC(C(=O)Nc4ccc5c(c4)OCCO5)C3)ccc21 (stereo not drawn)	14%	-11	3%	?	3%	-6
CN(C)S(=O)(=O)Oc1cccc(C(=O)Nc2ccc(Cl)cc2)c1	2%	8	-16%	?	?	-63*
CC(=O)Oc1ccccc1/C=C/c1ccc2ccccc2[n+]1C	?	40	-38%	4%	?	-57*
COc1cccc(Cn2cnc(-c3ccccc3OC)c2C2CC2)c1	?	.	.	.	?	0
COc1cc(/C=C/C=C2/CC/C(=C/C=C/c3ccc(O)c(OC)c3)C2=O)ccc1O	-11%	-3	-61%	?	-10%	-92*
Clc1ccccc1OCc1nc(-c2ccccn2)no1	-27%	3	-24%	-9%	-18%	?
CSCCOC(=O)C1=C(C)NC(=O)NC1c1ccc2c(c1)OCO2 (stereo not drawn)	0%	11	-17%	-5%	4%	-23
O=C(Nc1cccc(F)c1)N1CC=C(n2c(=O)[nH]c3ccccc32)CC1	-8%	-9	-23%	4%	-1%	-59*
Cc1ccc(S(=O)(=O)N2CCN(C(=O)c3ccc(OCc4c(C)noc4C)cc3)CC2)cc1	-7%	-11	-21%	5%	-9%	0
O=C(Nc1ccc(C(=O)N2CCCCC2)cc1)c1ccccc1	-11%	19	-40%	2%	-18%	-13
FC(F)(F)COc1nc(OCC(F)(F)F)nc(N2CCN(c3ccccc3)CC2)n1	1%	-18	0%	10%	-11%	-54*
CCOC(=O)Cn1cc(/C=C(\C#N)C(=O)N2CCOCC2)c2ccccc21	9%	-13	4%	0%	9%	-95*
FC(F)(F)Oc1ccccc1C(c1nnnn1Cc1ccccc1)N1CCN(C/C=C/c2ccccc2)CC1 (stereo not drawn)	-18%	.	-40%	?	-16%	-55*
CC1CCN(C(=O)C2CCN(S(=O)(=O)c3cc(Cl)ccc3Cl)CC2)CC1	3%	-2	-3%	-13%	-1%	-66*
COc1cc(-c2noc(C)c2/C=C/c2ccc(N)cc2)cc(OC)c1OC	0.58µM*	-15	-16%	?	0.92µM*	97
O=S(=O)(c1ccc(S(=O)(=O)N(Cc2ccccc2)Cc2ccco2)cc1)N1CCCC1	-7%	4	-16%	-8%	-18%	-8
SMILES	HT1080-NT tox	Giardia kill	HepG2 tox	TGFb SMAD3 inh	HT1080 IDH1KD tx	IL1B secr inh
CCc1ccc(NC(=S)NC(=O)c2c(-c3ccccc3Cl)noc2C)cc1	-8%	-2	28%	3%	-1%	-51*
O=C(CCN1C(=O)/C(=C/c2ccccc2)SC1=S)N1CCCCCC1	-2%	-19	-10%	-5%	-6%	-101*
O=C(Nc1ccc(OC(F)F)c(Cl)c1)C(c1ccccc1)c1ccccc1	?	9	20µM*	22µM*	16µM*	-62*
O=C(Cc1csc(NC(=O)c2ccccc2)n1)NO	?	8	-10%	8%	?	-58*
CCc1ccc(NC(=O)CNC(=O)Cn2c(C)cc3ccccc3c2=O)cc1	.	.	0%	5%	.	.
COc1ccc(N2CC(C(=O)N3CCCC(C)C3)CC2=O)cc1 (stereo not drawn)	-2%	28	3%	15%	13%	20
CCOC(=O)c1c(C)oc2nc(C)nc(NCCc3ccc(SC)cc3)c12	.	.	3%	5%	.	.
COc1ccc(Br)cc1CN(C)CC(O)COc1ccc(Br)cc1 (stereo not drawn)	21µM*	-9	18µM*	?	?	-85*
FC(F)Oc1ccc(NC(=S)NCc2ccccc2)cc1	-9%	4	-1%	0%	-13%	-4
COC(=O)C1C(C(=O)OC)C1(c1ccccc1)c1ccccc1 (stereo not drawn)	1%	24	-2%	13%	-7%	-6
O=C(/C=C/Nc1ccccc1)c1ccccc1	-12%	22	-28%	-7%	-14%	12
O=C(NCc1ccccc1)N1CCn2c(nc3ccccc32)C1	1%	3	0%	-4%	6%	5
COCCNC(=O)CN(C(=O)Cn1nnc2ccccc21)c1ccc(C)cc1	12%	6	-22%	-17%	9%	12
NC(=O)C1CCN(c2nc(-c3cccc(Cl)c3)cs2)CC1	.	7	6.3µM*	?	.	.
CCn1c(Cc2ccc(OC)cc2)nc2ccccc21	-8%	-14	-30%	-19%	-12%	-51*
Nc1nc(-c2ccc(Cl)cc2)c(S(=O)(=O)c2ccccc2)s1	-11%	-1	-24%	-26%	-14%	?
COc1ccc(S(=O)(=O)NCCc2ccc(F)cc2)cc1	0%	0	-16%	-6%	1%	-6
